{"source": "PubChem BioAssay (NCI)", "note": "Compounds without any hit were thinned out: in the full panel of roughly 83,000, 20% have a hit.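 Assay: single dose, 48 h. Readout: percent growth (0 = no net growth; negative = cell death). Active: <10.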 Values without a mark were called inactive. Activity calls are given as the source filed them.", "data": [{"test_system": "OVCAR-4 ovarian", "test": "NCI-60 one-dose screen, 48 h (100 = growth as untreated, 0 = no growth, -100 = all killed)", "conditions": "10 µM unless noted", "procedure": "Growth inhibition of the OVCAR-4 human tumor cell line is measured as a screen for anti-cancer activity. Cells are grown in 96 well plates and exposed to the test compound for 48 hours. Compounds are tested at a single concentration, which is 10^-5 M for most compounds. The reported endpoint is percent growth (GI% or GIPRCNT), where numbers from 0 - 100% represent growth inhibition, and numbers from -100% - 0 represent cell death. For example, a value of 40 represents 60% growth inhibition. A value of 0 means no net growth occurred over the course of the experiment. A value of -40 indicates 40% of cells at the beginning of the experiment died by the end of the experiment. A value of -100 means all cells are dead at the end of the experiment.\nNCI-60 Human Tumor Cell Lines Screen was performed using the standard one-dose NCI protocol, which is described in more detail at https://dtp.cancer.gov/discovery_development/nci-60/default.htm.\nCompounds with GIPRCNT values below 10 were considered active. Activity score was based on GIPRCNT using the following formula: […]\nScore is 0 for GIPRCNT values of 100 or above, 50 for GIPRCNT values of 0, and 100 for GIPRCNT values of -100.", "values": [{"smiles": "CC(=O)c1ccc(-n2cc(CN3CCN(c4cc5c(cc4F)c(=O)c(C(=O)O)cn5C4CC4)CC3)nn2)cc1", "growth": "102%"}, {"smiles": "N#CSc1c[nH]c2ccc(/C=C/C(=O)/C=C(O)/C=C/c3ccc4[nH]cc(SC#N)c4c3)cc12", "growth": "18.6%"}, {"smiles": "O=C(/C=C/c1cn(-c2ccccc2)nc1-c1ccccc1)CCC(=O)NO", "growth": "112%"}, {"smiles": "Nc1ncnc2c1N=C(c1ccc(F)cc1)CC(c1cccc(Nc3ccnc4cc(Cl)ccc34)c1)N2", "note": "(stereo not given)", "growth": "76.3%"}, {"smiles": "CCOC(=O)c1cnn(CC(C)O)c1NC(=O)NCc1cccc(F)c1", "note": "(stereo not given)", "growth": "122%"}, {"smiles": "NCCCNc1nc2ccccc2c2c(=O)c3cc(Cl)ccc3sc12", "growth": "33.4%"}, {"smiles": "COC(=O)Cn1c2c(c3c(OC)cccc31)C(=O)c1ccccc1-2", "growth": "101%"}, {"smiles": "Cc1oc(-c2ccc(Cl)cc2)nc1C1=NN(C(=O)c2ccncc2)C(c2ccccc2)C1", "note": "(stereo not given)", "growth": "85.4%"}, {"smiles": "O=C1C(Cl)=C(Nc2ccccc2)C(=O)c2ccccc21", "growth": "-96.9% (active)"}, {"smiles": "Cc1ccc(S(=O)(=O)c2nc(-c3ccccc3)oc2SCC(N)=O)cc1", "growth": "99.6%"}, {"smiles": "CC(=O)O[C@H]1CC[C@]2(C)[C@H]3CC=C4[C@@H]5CC(C)(C)CC[C@]5(C(=O)N5CCN(CCC#N)CC5)CC[C@@]4(C)[C@]3(C)CC[C@H]2C1(C)C", "growth": "-44.1% (active)"}, {"smiles": "CSc1nc2ccc(C)cc2cc1/C=C1/C=C(c2ccccc2)NC1=O", "growth": "-51.9% (active)"}, {"smiles": "CN1CC(c2ccc(Br)cc2)C(C(=O)c2ccc(Br)cc2)C12C(=O)Nc1ccccc12", "note": "(stereo not given)", "growth": "63.6%"}, {"smiles": "Cc1ccc2cnc(N)c(C#Cc3cc(C(=O)Nc4ccc(CN5CCN(C)CC5)c(C(F)(F)F)c4)cnc3C)c2c1", "growth": "37.6%"}, {"smiles": "CN(C)C1CN(C(=O)c2cc(-c3ccc4ncnc(N5CCc6cc(F)c(Cl)cc65)c4c3)cnc2N)C1", "growth": "5.94% (active)"}, {"smiles": "COc1ccc(C(O)c2cc3c(N)c(C(=O)Nc4cccc5ccccc45)sc3nc2C)cc1", "note": "(stereo not given)", "growth": "34.5%"}, {"smiles": "COc1cc2c(cc1OCCCN1CCN(C(=S)SCCC(C#N)(c3ccccc3)c3ccccc3)CC1)N=C[C@@H]1CCCN1C2=O", "growth": "-19.2% (active)"}, {"smiles": "CCCCCCCCCCOC(=O)c1nn(C(C)=O)c2cc(C)c(C)cc12", "growth": "0.466% (active)"}, {"smiles": "COc1ccc(C2[C@@H](Cl)C(=O)N2c2cc(OC)c(OC)c(OC)c2)cc1Cl", "note": "(stereo not given in full)", "growth": "56%"}, {"smiles": "O=C(O)c1cn(C2CC2)c2cc(N3CCN(C(=O)N4CCOCC4)CC3)c(F)cc2c1=O", "growth": "106%"}, {"smiles": "CCN(CC)CCOc1ccc2c(-c3ccccc3)c(-c3ccc(OC)cc3)c(=O)oc2c1", "growth": "73.7%"}, {"smiles": "Cc1nc2sc(C(=O)Nc3ccccn3)c(N)c2cc1C(C)O", "note": "(stereo not given)", "growth": "81%"}, {"smiles": "O=C(O)c1cn(C2CC2)c2cc(N3CCN(C(=O)N/N=C/c4cccc5ccccc45)CC3)c(F)cc2c1=O", "growth": "98.3%"}, {"smiles": "O=S(=O)(N=C1C(Cl)=C(Cl)C(=NS(=O)(=O)c2ccccc2)C(Cl)=C1Cl)c1ccccc1", "growth": "91.9%"}, {"smiles": "O=C(CSc1nnnn1-c1ccccc1)Nc1ccc(Oc2ccccc2)cc1", "growth": "101%"}, {"smiles": "[N-]=[N+]=NCC1OC(n2cnc3c(NC(=O)Nc4ccccc4)ncnc32)C2OC(=O)CC12", "note": "(stereo not given)", "growth": "106%"}, {"smiles": "O=c1oc2c(cc1-c1ccccc1)c(=O)[nH]c1ccccc12", "growth": "99.6%"}, {"smiles": "COc1cc2ncnc(Nc3ccc(S(=O)(=O)Nc4nccs4)cc3)c2cc1OCCCN1CCCC1", "growth": "110%"}, {"smiles": "C=C(C)[C@@H]1CC[C@]2(CO)CC[C@]3(C)[C@H](CC[C@@H]4[C@@](C)(CCCN)[C@H](C(=C)C)CC[C@]43C)[C@@H]12", "growth": "-67.8% (active)"}, {"smiles": "CCn1cc(C(=O)N/N=C/c2cccc(F)c2)c(=O)c2cc(F)c(N3CCNC(C)C3)c(F)c21", "note": "(stereo not given)", "growth": "23.8%"}, {"smiles": "CN(C)Cc1ccc(NC(=O)c2cncc(C#Cc3cnc(N)c4ncccc34)c2)cc1C(F)(F)F", "growth": "-60.1% (active)"}, {"smiles": "O=c1cc(CNc2cc(F)cc(F)c2)c2ccc(I)cc2[nH]1", "growth": "60.2%"}, {"smiles": "COc1c2c(cc3c1C(=O)N[C@@H]1[C@@H](O)[C@@H](O)[C@H](O)C[C@@H]31)OCCO2", "growth": "105%"}, {"smiles": "CS(=O)(=O)Nc1cc(-c2ccc3ncnc(Nc4ccc5c(cnn5Cc5ccncc5)c4)c3c2)cnc1Cl", "growth": "84.8%"}, {"smiles": "N#Cc1c(-c2cccc(Cl)c2)cc(-c2cccnc2)[nH]c1=O", "growth": "102%"}, {"smiles": "CC(O)Cc1c[nH]c(=O)[nH]c1=O", "note": "(stereo not given)", "growth": "115%"}, {"smiles": "CC12OC(CC(O)C1O)n1c3ccccc3c3c4c(c5c6ccccc6n2c5c31)C(=O)N(CCN1CCCC1)C4=O", "note": "(stereo not given)", "growth": "27.9%"}, {"smiles": "COc1nc(/C=C\\Nc2ccc3c(c2)OCCOCCOCCOCCO3)nc(OC)n1", "growth": "95.5%"}, {"smiles": "CC/C(=C(\\c1ccc(Cl)cc1)c1ccc(OCCN2CCCCC2)cc1)c1ccc(O)cc1", "growth": "36.7%"}, {"smiles": "COc1ccc(Cl)cc1Nc1nc(C(F)(F)F)ccc1C(=O)N/N=C/c1ccc([N+](=O)[O-])cc1", "growth": "-12.1% (active)"}]}]}
